Laboratory results from PubChem BioAssay (NCI).
Where “and” joins values, the source holds several entries; their conditions need not be identical. Equal entries are not always repeated. Compounds without any hit were thinned out: in the full panel of roughly 83,000, 20% have a hit.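 Interpretation: 100, growth as untreated; towards 0, rising growth inhibition; 0, no net growth; 0 to -100, cell death. Compounds scoring below 10 were considered active.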 Unmarked numbers belong to inactive results. Calls of active or inactive are those of the source.

What follows are compounds tested on MDA-MB-468 breast (assay: NCI-60 one-dose screen, 48 h (100 = growth as untreated, 0 = no growth, -100 = all killed)). Conditions: 10 µM unless noted.

| Compound | growth |
| --- | --- |
| O=[N+]([O-])c1ccccc1NCSc1ccc(Cl)cc1 | 92.1% |
| Nc1nc(N)c2cc(CNc3ccc(Cl)c(Cl)c3)ccc2n1 | -75.3% (active) |
| Nc1c(C(=O)Nc2cccc(Cl)c2Cl)sc2nc3c(cc12)C(=O)CCC3 | 71.8% |
| COc1ccc(CCN2CC=Cn3c2nc2ccccc2c3=O)cc1 | -0.686% (active) |
| ON=C1CCCCCCCC1 | 102% and 107% |
| O=C(CCCCCn1c2ccccc2c2c3c(c4c5ccccc5[nH]c4c21)C(=O)N(O)C3=O)N1CCOCC1 | 3.68% (active) |
| CCC(C)C1NC(=O)C(CCCCN)NC(=O)C(CCCCN)NC(=O)C(CC(C)C)NC(=O)C(CCCCN)NC(=O)C(C(C)CC)NC(=O)C(C(C)C)NC(=O)C(C(C)CC)NC(=O)C(CCCCN)NC(=O)C(CCCCN)NC(=O)C(C)NC(=O)C(CCCCN)NC(=O)C(CC(C)C)NC1=O (stereo not drawn) | 1.45% (active) |
| COc1cc(Cl)cc(-c2nn(-c3cccc(NC(=O)c4cc(C(F)(F)F)cc(C(F)(F)F)c4)c3)cc2-c2ccncc2)c1 | 46.5% |
| Cc1c(O)nc(N)[nH]c1=O | 105% |
| Nc1ccc2[nH]c(-c3ccccc3)cc(=O)c2c1 | 51% |
| CCN(CC)c1ccc(/C=N/NC(=O)CSc2nc3ccccc3c(=O)n2CCc2ccc(S(N)(=O)=O)cc2)c(O)c1 | -7.72% (active) |
| COc1ccc2c(O)c(/C=C3\N=Nc4ncccc43)oc2c1C[C@@H]1CCNC[C@H]1F | -52.9% (active) |
| COc1ccc(C2CC(=O)c3c(O)c(OC)c(OC)c(OC)c3O2)cc1O (stereo not drawn) | 8.92% (active) |
